Assay results as given in PubChem BioAssay AID1159580 (chemical genetic matrix, 2015).
The whole screen tested about 5,500 compounds, of which about 2,000 (36%) were called active. Inconclusive results (about 18%) are left out. Rule as the data show it: active = normalized growth mostly below about 0.91 (no sharp cut-off); inconclusive = no clear call, values can overlap the other calls; inactive = mostly above about 0.92. Some of the results follow.

Assay: chemical genetic growth profiling, strain panel (AID 1159580);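 also: tested at 20 µM; growth read once vehicle control cultures reached saturation at 30 °C; 1 = growth at the plate median or of vehicle wells; lower values mean less growth of the strain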
Conditions: S. cerevisiae deletion strains, growth OD

Measured: normalized growth

C[C@@H]1OC(O[C@H]2C(O[C@H]3CC[C@@]4(C)C(CC[C@]5(C)C4CC=C4C6CC(C)(C)CC[C@]6(C(=O)O)CC[C@]45C)[C@]3(C)CO)OC[C@H](O)[C@@H]2O)[C@H](O)[C@H](O)[C@H]1O (stereo not given in full)
active: locus YAL021C, strain ccr4, hits give low values 0.0607 | locus YAL026C, strain drs2, hits give low values 0.0592 | locus YAL030W, strain snc1, hits give low values 0.0552 | locus YBL061C, strain skt5, hits give low values 0.058 | locus YBR009C, strain hhf1, hits give low values 0.061 | locus YBR021W, strain FUR4, hits give low values 0.267 | locus YBR023C, strain chs3, hits give low values 0.0603 | locus YBR171W, strain sec66, hits give low values 0.0767 | locus YBR229C, strain ROT2, hits give low values 0.32 | locus YBR231C, strain swc5, hits give low values 0.0595 | locus YBR279W, strain paf1, hits give low values 0.0577 | locus YCL011C, strain gbp2, hits give low values 0.0544 | locus YCL016C, strain dcc1, hits give low values 0.0589 | locus YCL029C, strain bik1, hits give low values 0.0636 | locus YCL061C, strain MRC1, hits give low values 0.0604 | locus YCL069W, strain vba3, hits give low values 0.0603 | locus YCR088W, strain abp1, hits give low values 0.059 | locus YDL005C, strain med2, hits give low values 0.0706 | locus YDL035C, strain GPR1, hits give low values 0.483 | locus YDL040C, strain nat1, hits give low values 0.0557 | locus YDL074C, strain BRE1, hits give low values 0.269 | locus YDL101C, strain DUN1, hits give low values 0.44 | locus YDL185W, strain tfp1, hits give low values 0.0554 | locus YDL192W, strain arf1, hits give low values 0.0745 | locus YDR001C, strain nth1, hits give low values 0.0586 | locus YDR069C, strain doa4, hits give low values 0.0606 | locus YDR101C, strain arx1, hits give low values 0.0695 | locus YDR137W, strain rgp1, hits give low values 0.0801 | locus YDR159W, strain sac3, hits give low values 0.0844 | locus YDR162C, strain NBP2, hits give low values 0.299 | locus YDR195W, strain ref2 0.105 | locus YDR297W, strain sur2, hits give low values 0.0548 | locus YDR318W, strain mcm21, hits give low values 0.0705 | locus YDR334W, strain swr1, hits give low values 0.0629 | locus YDR335W, strain msn5, hits give low values 0.0601 | locus YDR388W, hits give low values 0.0545 | locus YDR392W, strain spt3, hits give low values 0.0915 | locus YDR502C, strain sam2, hits give low values 0.0793 | locus YEL003W, strain gim4, hits give low values 0.0528 | locus YEL037C, strain rad23, hits give low values 0.0576 | locus YEL061C, strain CIN8 (second series), hits give low values 0.0604 | locus YEL061C, strain CIN8, hits give low values 0.447 | locus YER015W, strain faa2, hits give low values 0.059 | locus YER016W, strain bim1, hits give low values 0.059 | locus YER110C, hits give low values 0.0996 | locus YER111C, strain swi4, hits give low values 0.0703 | locus YER155C, strain BEM2 (second series), hits give low values 0.0853 | locus YER155C, strain BEM2, hits give low values 0.124 | locus YER167W, strain BCK2, hits give low values 0.24 | locus YFR010W, strain ubp6, hits give low values 0.0632 | locus YGL078C, strain dbp3, hits give low values 0.056 | locus YGL086W, strain mad1, hits give low values 0.0905 | locus YGL167C, strain pmr1, hits give low values 0.0718 | locus YGL173C, strain kem1, hits give low values 0.0643 | locus YGL227W, strain vid30, hits give low values 0.0617 | locus YGL240W, strain doc1, hits give low values 0.0707 | locus YGL248W, strain PDE1, hits give low values 0.422 | locus YGL253W, strain hxk2, hits give low values 0.053 | locus YGR078C, strain PAC10, hits give low values 0.325 | locus YGR135W, strain pre9, hits give low values 0.136 | locus YGR252W, strain gcn5, hits give low values 0.157 | locus YHR013C, strain ard1, hits give low values 0.114 | locus YHR027C, strain rpn1, hits give low values 0.0611 | locus YHR030C, strain SLT2, hits give low values 0.103 | locus YHR079C, strain IRE1 (second series), hits give low values 0.0576 | locus YHR094C, strain hxt1, hits give low values 0.0605 | locus YHR129C, strain ARP1, hits give low values 0.202 | locus YHR142W, strain chs7, hits give low values 0.0688 | locus YHR200W, strain rpn10, hits give low values 0.0676 | locus YIL066C, strain RNR3, hits give low values 0.457 | locus YIL073C, strain SPO22, hits give low values 0.285 | locus YIL125W, strain kgd1, hits give low values 0.0561 | locus YIR030C, strain dcg1, hits give low values 0.0652 | locus YJL092W, strain hpr5, hits give low values 0.0579 | locus YJL095W, strain BCK1 (second series), hits give low values 0.0567 | locus YJL095W, strain BCK1, hits give low values 0.143 | locus YJL115W, strain asf1, hits give low values 0.069 | locus YJL129C, strain trk1, hits give low values 0.0793 | locus YJL134W, strain LCB3, hits give low values 0.187 | locus YJL154C, strain vps35, hits give low values 0.0589 | locus YJL164C, strain tpk1, hits give low values 0.0589 | locus YJL166W, strain qcr8, hits give low values 0.0599 | locus YJL168C, strain set2, hits give low values 0.0664 | locus YJL187C, strain SWE1 (second series), hits give low values 0.48 | locus YJL187C, strain SWE1, hits give low values 0.0554 | locus YJR043C, strain POL32, hits give low values 0.42 | locus YKL009W, strain mrt4, hits give low values 0.0928 | locus YKL068W, hits give low values 0.0555 | locus YKL085W, strain MDH1 (second series), hits give low values 0.0602 | locus YKL085W, strain MDH1, hits give low values 0.0602 | locus YKL160W, strain elf1, hits give low values 0.0617 | locus YKR001C, strain vps1, hits give low values 0.0888 | locus YKR026C, strain gcn3, hits give low values 0.0618 | locus YKR091W, strain srl3, hits give low values 0.0568 | locus YLL001W, strain dnm1, hits give low values 0.0585 | locus YLL026W, hits give low values 0.0562 | locus YLL041C, strain sdh2, hits give low values 0.0555 | locus YLR027C, strain aat2, hits give low values 0.0549 | locus YLR039C, strain RIC1, hits give low values 0.135 | locus YLR058C, strain SHM2, hits give low values 0.414 | locus YLR102C, strain apc9, hits give low values 0.0668 | locus YLR221C, strain rsa3, hits give low values 0.0578 | locus YLR258W, strain gsy2, hits give low values 0.0581 | locus YLR262C, strain YPT6 (second series), hits give low values 0.0763 | locus YLR262C, strain YPT6, hits give low values 0.153 | locus YLR268W, strain sec22, hits give low values 0.0705 | locus YLR320W, strain mms22, hits give low values 0.0834 | locus YLR330W, strain CHS5, hits give low values 0.213 | locus YLR342W, strain FKS1 (second series), hits give low values 0.286 | locus YLR342W, strain FKS1, hits give low values 0.0611 | locus YLR357W, strain rsc2, hits give low values 0.11 | locus YLR370C, strain arc18, hits give low values 0.0593 | locus YLR371W, strain rom2, hits give low values 0.0622 | locus YLR384C, strain iki3, hits give low values 0.0588 | locus YLR418C, strain cdc73, hits give low values 0.114 | locus YML016C, strain PPZ1, hits give low values 0.214 | locus YML032C, strain rad52, hits give low values 0.0701 | locus YML120C, strain ndi1, hits give low values 0.0572 | locus YML124C, strain tub3, hits give low values 0.0681 | locus YMR058W, strain fet3, hits give low values 0.0577 | locus YMR078C, strain ctf18, hits give low values 0.0754 | locus YMR125W, strain sto1, hits give low values 0.0713 | locus YMR129W, hits give low values 0.0556 | locus YMR205C, strain PFK2, hits give low values 0.0864 | locus YMR223W, strain ubp8, hits give low values 0.0761 | locus YMR231W, strain pep5, hits give low values 0.0636 | locus YMR263W, strain SAP30, hits give low values 0.185 | locus YMR307W, strain GAS1, hits give low values 0.117 | locus YNL067W, strain RPL9B, hits give low values 0.471 | locus YNL071W, strain lat1, hits give low values 0.0594 | locus YNL128W, strain TEP1, hits give low values 0.401 | locus YNL209W, strain ssb2, hits give low values 0.0578 | locus YNL233W, strain BNI4, hits give low values 0.167 | locus YNL248C, strain rpa49, hits give low values 0.0674 | locus YNL250W, strain rad50, hits give low values 0.0622 | locus YNL271C, strain bni1, hits give low values 0.058 | locus YNL298W, strain CLA4, hits give low values 0.0574 | locus YNL307C, strain MCK1, hits give low values 0.0651 | locus YNL322C, strain KRE1 (second series), hits give low values 0.0635 | locus YNR049C, strain mso1, hits give low values 0.0575 | locus YNR052C, strain pop2, hits give low values 0.0612 | locus YOL147C, strain pex11, hits give low values 0.0641 | locus YOR001W, strain rrp6, hits give low values 0.0642 | locus YOR061W, strain CKA2, hits give low values 0.723 | locus YOR069W, strain VPS5, hits give low values 0.193 | locus YOR070C, strain gyp1, hits give low values 0.0577 | locus YOR080W, strain dia2, hits give low values 0.0631 | locus YOR083W, strain WHI5, hits give low values 0.0595 | locus YOR106W, strain vam3, hits give low values 0.0596 | locus YOR136W, strain idh2, hits give low values 0.0808 | locus YOR144C, strain elg1, hits give low values 0.0575 | locus YOR184W, strain ser1, hits give low values 0.0762 | locus YOR265W, strain rbl2, hits give low values 0.0556 | locus YOR270C, strain vph1, hits give low values 0.0934 | locus YOR290C, strain snf2, hits give low values 0.0761 | locus YOR316C, strain cot1, hits give low values 0.0649 | locus YPL051W, strain arl3, hits give low values 0.0588 | locus YPL078C, strain atp4, hits give low values 0.0628 | locus YPL106C, strain sse1, hits give low values 0.0896 | locus YPL240C, strain hsp82, hits give low values 0.0548 | locus YPR119W, strain clb2, hits give low values 0.0662 | locus YPR141C, strain kar3, hits give low values 0.0612 | locus YPR163C, strain tif3, hits give low values 0.0699 | locus YPR167C, strain met16, hits give low values 0.0649 | strain wtn01, hits give low values 0.0783
